# Assay results from the supplement of paper PMC3545927.
# This is one part of the list. No count for the full screen is at hand.
# Target: furin, P09958
# Experiment: furin cleavage Z-score vs untreated control; higher = more cleavage, active = 3.5 or more, inactive = 1 or less, 8 variable residues between constant flanks
# Procedure, shortened: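 Purified furin cleaved 8-mer peptides that were fused to a cDNA oligonucleotide and held on magnetic beads by their N-terminus. Each 0.01 ml reaction used a 1:10 enzyme:substrate ratio in 50 mM HEPES pH 7.5 with CaCl2 and NaCl and ran 7.5, 15 or 30 min. Released DNA was adapter-tagged by PCR and sequenced, and read counts gave abundance. The cleavage Z-score came from log counts against furin-free reactions, lowess-adjusted and scaled by median absolute deviation.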
# furin, P09958, sequence (P09958 whole entry): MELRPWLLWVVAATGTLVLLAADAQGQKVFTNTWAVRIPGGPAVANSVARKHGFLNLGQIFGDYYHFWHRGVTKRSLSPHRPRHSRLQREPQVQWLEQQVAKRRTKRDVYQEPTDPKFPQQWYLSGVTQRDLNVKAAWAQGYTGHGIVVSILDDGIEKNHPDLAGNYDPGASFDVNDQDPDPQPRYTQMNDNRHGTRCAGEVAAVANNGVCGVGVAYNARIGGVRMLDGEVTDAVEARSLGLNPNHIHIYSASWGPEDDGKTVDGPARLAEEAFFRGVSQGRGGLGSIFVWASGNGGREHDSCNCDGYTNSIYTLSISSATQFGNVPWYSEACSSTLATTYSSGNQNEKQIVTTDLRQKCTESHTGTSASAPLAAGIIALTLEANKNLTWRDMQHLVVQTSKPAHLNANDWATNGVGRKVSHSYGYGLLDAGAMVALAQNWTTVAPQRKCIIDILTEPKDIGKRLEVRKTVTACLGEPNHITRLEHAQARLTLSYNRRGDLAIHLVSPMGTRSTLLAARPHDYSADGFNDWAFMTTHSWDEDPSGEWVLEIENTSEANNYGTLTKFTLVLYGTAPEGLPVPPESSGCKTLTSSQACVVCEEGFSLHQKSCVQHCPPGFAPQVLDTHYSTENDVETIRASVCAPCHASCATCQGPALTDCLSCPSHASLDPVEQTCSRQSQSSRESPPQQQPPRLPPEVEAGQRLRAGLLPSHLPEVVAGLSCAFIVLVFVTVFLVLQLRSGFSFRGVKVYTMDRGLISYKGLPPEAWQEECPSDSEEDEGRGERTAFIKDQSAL
Sequence,furin cleavage Z-score (7.5 min),furin cleavage Z-score (15 min),furin cleavage Z-score (30 min)
CAEVVRSTWVAGNASASA [HC130],-1.7 (inactive),-0.333 (inactive),-1.26 (inactive)
CARMKRAGRVAGNASASA [FS-1751],5.19 (active),5.19 (active),5.87 (active)
CACVVIVGRVAGNASASA [HC1000],0.746 (inactive),-1.22 (inactive),1.75
CARMKRIFYRAGNASASA [FS-3162],0.804 (inactive),2.26,-0.0374 (inactive)
CAVKKRKGRVAGNASASA [FS-922],3.3,4.91 (active),6.5 (active)
CALVNLLPAIAGNASASA [HC1100],1.21,0.684 (inactive),0.808 (inactive)
CARNLGKVIDAGNASASA [HC219],-0.809 (inactive),0.0222 (inactive),-1.18 (inactive)
CATQGCNCSIAGNASASA [HC311],-0.897 (inactive),-0.922 (inactive),-0.937 (inactive)
CARKRRAKREAGNASASA [FS-1650],13 (active),13.6 (active),9.6 (active)
CAVMGRMKREAGNASASA [FS-892],13 (active),13.9 (active),9.25 (active)
CARPRRMKREAGNASASA [FS-710],12.1 (active),12.6 (active),8.41 (active)
CARMDRVKKEAGNASASA [FS-953],0.785 (inactive),2.5,3.22
CARPRRTKKTAGNASASA [DV3],0.136 (inactive),1.59,1.15
CAGKGRKYREAGNASASA [FS-125],8.32 (active),9.76 (active),7.89 (active)
CAGDGRSYRGAGNASASA [FS-529],-0.56 (inactive),-0.653 (inactive),-0.179 (inactive)
CAEVVTSYWVAGNASASA [HC2209],-1.41 (inactive),-1.3 (inactive),-1.27 (inactive)
CADLVGWPAPAGNASASA [HC714],-0.648 (inactive),-0.464 (inactive),-1.65 (inactive)
CAYHVTNDCPAGNASASA [HC261],-0.934 (inactive),-0.574 (inactive),-0.88 (inactive)
CAKKWRMKREAGNASASA [FS-809],12.2 (active),12.8 (active),10.8 (active)
CANHLTPLRDAGNASASA [HC636],-0.625 (inactive),-0.983 (inactive),-0.425 (inactive)
CAGQPRRSRDAGNASASA [FS-430],8.53 (active),9.91 (active),6.63 (active)
CAASCRPLTDAGNASASA [HC389],-0.403 (inactive),-0.436 (inactive),0.514 (inactive)

Sequence,furin cleavage Z-score (7.5 min),furin cleavage Z-score (15 min),furin cleavage Z-score (30 min)
CALQGRSSRDAGNASASA [FS-357],0.94 (inactive),1.14,2.12
CAPWQRVDRDAGNASASA [FS-843],-0.541 (inactive),0.153 (inactive),-0.511 (inactive)
CAGRLRPLRDAGNASASA [FS-164],6.08 (active),7.11 (active),5.86 (active)
CAAFGRRRRDAGNASASA [FS-639],6.8 (active),6.94 (active),5.25 (active)
CAPPPRRTRDAGNASASA [FS-840],7.22 (active),7.26 (active),5.47 (active)
CASWLRDIWDAGNASASA [HC1148],-1.29 (inactive),-0.331 (inactive),0.22 (inactive)
CAVYCCSMSYAGNASASA [HC2009],-0.694 (inactive),-1.09 (inactive),-1.22 (inactive)
CATTPCSGSQAGNASASA [HC1942],-0.135 (inactive),-0.54 (inactive),-2.05 (inactive)
CASRMREDRDAGNASASA [FS-871],-0.996 (inactive),-0.456 (inactive),1.09
CADRRRRRRDAGNASASA [FS-647],7.06 (active),7.21 (active),4.92 (active)
CAFQRRRRRDAGNASASA [FS-906],11.2 (active),12 (active),8.45 (active)
CARHIRRRRDAGNASASA [FS-1158],10.5 (active),10.7 (active),6.88 (active)
CAFQRRMAGMAGNASASA [FS-1671],-0.225 (inactive),-0.266 (inactive),0.306 (inactive)
CALTRRMRRDAGNASASA [FS-177],14 (active),14.8 (active),9.72 (active)
CARHIRLVLKAGNASASA [FS-2937],-1.39 (inactive),-0.583 (inactive),-0.338 (inactive)
CAMCTTPCSGAGNASASA [HC1946],0.117 (inactive),1.58,0.427 (inactive)
CAEVPCHRVSAGNASASA [HC2390],2.12,0.773 (inactive),2
CAEPTTPCSGAGNASASA [HC1979],-1.55 (inactive),-0.645 (inactive),-0.627 (inactive)
CAWTTQGCNCAGNASASA [HC310],0.795 (inactive),-2.96 (inactive),-0.152 (inactive)
CAWEMEECSQAGNASASA [HC1788],1.14,0.864 (inactive),-0.48 (inactive)
CATRGERCDLAGNASASA [HC484],-0.0552 (inactive),1.25,1.03
